From PubChem
A selection: hits, their analogues and other compounds. The true share with any hit is near 3.7%.
NLRP3 yeast inh: NALP3 inflammasome inhibitors in reconstituted yeast, primary screen, luminescence, uHTS; Yeast reconstituted NLRP3/ASC/caspase-1, beta-gal luminescence, 24 h; inhibition, % at 10 µM; hit rate 0.39% among 330,000; AID 2825, 2010;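 active = inhibition of 50% or more; inactive = inhibition below 50%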;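 also: plate controls were induced DMSO wells for no effect and uninduced yeast grown without galactose for full effect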
TIM10 inh: growth inhibitors of isogenic TIM10 control yeast, primary screen, counter-screen for tim10-1 yeast inhibitor project, luminescence, uHTS; S. cerevisiae TIM10 strain growth, BacTiter-Glo luminescence, 24 h; inhibition, % at 10 µM; hit rate 1.4% among 330,000; AID 463195, 2010;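 active = inhibition of 40% or more at the single tested concentration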;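 also: wild-type TIM10 isogenic control strain grown at permissive 25 °C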
tim10-1 inh: growth inhibitors of tim10-1 mutant yeast, primary screen, luminescence, uHTS; S. cerevisiae tim10-1 ts strain growth, BacTiter-Glo, 24 h; inhibition, % at 20 µM; hit rate 2.2% among 330,000;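 active = inhibition of at least 40%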;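 also: mutant grown at 25 °C; 0% = DMSO wells with yeast and 100% = wells holding no yeast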
tim23-1 inh: growth inhibitors of tim23-1 mutant yeast, primary screen, luminescence, uHTS; S. cerevisiae tim23-1 growth, BacTiter-Glo luminescence, 24 h; inhibition, % at 20 µM; hit rate 1.3% among 330,000;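 active = growth inhibition of the mutant yeast at or above 50%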;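 also: temperature-sensitive mutant grown at 25 °C; plate controls were DMSO-treated mutant yeast for no effect and medium wells lacking yeast for full effect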
PfHsp90 yeast 2: growth inhibition of PfHsp90-expressing yeast, primary screen, antimalarial PfHsp90 inhibitor project, S. cerevisiae, BacTiter-Glo luminescence, single point, set 2 | BacTiter-Glo ATP, 48 h; yeast lacking PDR1 and PDR3 efflux regulators | hit rate 0.32% among 310,000 | inhibition, % at 9.4 µM;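 active = every replicate shows inhibition above about 80%, whatever the replicate mean, limit read from the data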;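 also: 0% = DMSO neutral controls and 100% = 20 µM radicicol positive controls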
tim10-1 conf: growth inhibitors of tim10-1 mutant yeast, confirmation, single concentration, luminescence, S. cerevisiae | hit rate 56% among 7,400 | S. cerevisiae tim10-1 ts strain growth, BacTiter-Glo, 24 h | inhibition, % at 20 µM | shares compounds with tim10-1 inh;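 active = inhibition of yeast growth at or above a set limit in either of two repeat tests at 20 µM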;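 also: tim10-1 mutant grown at permissive 25 °C to find synthetic lethal compounds; 0% = DMSO yeast wells and 100% = medium wells without yeast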
TIM10 conf: growth inhibitors of wild-type TIM10 yeast, confirmation, counter-screen for tim10-1 synthetic lethality project, single concentration, luminescence, S. cerevisiae. hit rate 63% among 4,600. inhibition, % at 10 µM. S. cerevisiae tim10 strain growth, BacTiter-Glo luminescence, 24 h. shares compounds with TIM10 inh. AID 463215, 2010;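 active = inhibition of yeast growth at or above a set limit in either of two replicates at 10 µM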;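 also: this counterscreen used the strain with wild-type TIM10; 0% = yeast with DMSO and 100% = medium wells lacking yeast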
tim23-1 confirm: tim23-1 mutant yeast growth inhibitors, confirmation, luminescence, single concentration; inhibition, % at 20 µM; shares compounds with tim23-1 inh; S. cerevisiae tim23-1 growth, BacTiter-Glo luminescence, 24 h; hit rate 83% among 4,400;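 active = inhibition above about 39% in either of two replicate wells at 20 µM, limit read from the data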;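 also: temperature-sensitive tim23-1 mutant grown at 25 °C; 0% = DMSO wells with yeast and 100% = medium wells without yeast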
Starred values were filed as active, the others as inactive; . = not tested or not shown.

SMILES	NLRP3 yeast inh	TIM10 inh	tim10-1 inh	tim23-1 inh	PfHsp90 yeast 2	tim10-1 conf	TIM10 conf	tim23-1 confirm
O=[N+]([O-])c1cc(/C=N/Nc2nc(N3CCCCC3)nc(N3CCCCC3)n2)ccc1O	-10	52*	49*	50*	1	39*	-5	52*
CCc1nc2sc3c(c2c(=S)[nH]1)CC(C)(C)OC3	19	16	16	6	0	.	.	.
Cc1ccc(-c2cnc(-c3ccncc3)o2)cc1	-6	24	9	-1	.	.	.	.
COC(=O)c1cc(=O)n(Cc2cccs2)c(=Nc2ccc(F)cc2)s1	8	9	29	21	12	.	.	.
O=C(Nc1ccccc1)c1ccccc1Oc1ccc(C(F)(F)F)cc1[N+](=O)[O-]	21	31	31	36	-10	.	.	.
O=[N+]([O-])c1cccc(-c2nc3ccccc3s/c2=N/O)c1	4	57*	71*	82*	-99	55*	69*	54*
c1csc(C(c2nnnn2C2CCCCC2)N2CCN(c3nc4ccccc4s3)CC2)c1 (stereo unspecified)	.	.	.	.	72	.	.	.
N#C/C(=C\c1ccccc1)C(=O)N(c1ccccn1)C1CCCCC1	29	58*	49*	71*	-74	70*	67*	58*
CCc1ccc(/C=C(\C)C(=O)c2c(C)cc(C)[nH]c2=O)cc1	6	2	20	13	5	.	.	.
CCc1noc(C)c1C(=O)OCC(=O)NCc1ccccc1OC	15	15	4	9	17	.	.	.
COc1ccc(-c2cc(C(=O)N3CCN(c4ccccc4F)CC3)c3ccccc3n2)c(OC)c1	21	39	54*	57*	104*	58*	.	58*
CC1CCc2[nH]c3ccc(C(=O)N4CCCC(C(F)(F)F)C4)cc3c2C1 (stereo unspecified)	-3	25	42*	68*	.	30	.	55*
CCOc1c(Br)cc(/C=C2\N=C(C)OC2=O)cc1Br	1	28	61*	59*	4	33*	.	64*
CCOC(=O)N1CCc2c(sc3c2c(=O)n(Cc2ccccc2)c(=O)n3Cc2ccc(C)cc2)C1	8	-2	10	10	-7	.	.	.
NC(=O)N1CC(O)CC1C(=O)Nc1ccc(Cl)c(Cl)c1 (stereo unspecified)	15	-5	-7	4	-10	.	.	.
Cc1ccc(-c2cc(-c3ccccc3C)[nH]n2)c(O)c1	21	49*	48*	74*	-16	58*	57*	54*
O=S(=O)(Nc1ccccc1)c1ccc(Oc2ncc(C(F)(F)F)cc2Cl)cc1	25	49*	49*	25	9	46*	51*	.
CN(Cc1ccco1)S(=O)(=O)c1nnc(NC(=O)c2ccccc2Cl)s1	-3	24	24	12	4	.	.	.
O=C(Nc1ccc(Br)c(C(F)(F)F)c1)c1ccc(C(F)(F)F)cc1	1	72*	45*	81*	.	48*	81*	5
COc1cc2cc(C)c(Br)c(OC)c2cc1OC	.	.	.	.	-8	.	.	.
CCOC(=O)c1c(NC(N)=O)sc(C)c1C	13	11	14	17	-4	.	.	.
COc1ccccc1C/C(N)=N/OC(=O)COc1cccc2ccccc12	21	74*	58*	65*	.	64*	62*	73*
Cc1ccc(/C(N)=N/OC(=O)CCC2CCCC2)cc1	14	63*	58*	72*	-7	46*	75*	55*
CCC1(C)NC(=O)N(CC(=O)c2cc(C)n(C3CC3)c2C)C1=O (stereo unspecified)	5	7	-10	7	7	.	.	.
Oc1ccc(/C=C/c2nc(-c3ccccc3O)n(-c3ccccc3)n2)cc1	-39	38	60*	59*	.	51*	.	64*
SMILES	NLRP3 yeast inh	TIM10 inh	tim10-1 inh	tim23-1 inh	PfHsp90 yeast 2	tim10-1 conf	TIM10 conf	tim23-1 confirm
Cc1cc(NC(=O)CN2C(=O)S/C(=C\c3ccccc3)C2=O)no1	14	-8	-3	-8	-62	.	.	.
CS(=O)c1nc(-c2ccc(Br)cc2)cc(-c2ccccc2)c1C#N (stereo unspecified)	16	20	41*	68*	0	46*	.	60*
O=C(COC(=O)COc1ccc(Cl)cc1)Nc1ncc(Br)s1	11	-7	0	6	.	.	.	.
Cc1cccnc1Nc1nc(-c2ccc(O)cc2)cs1	21	31	57*	75*	6	17	.	57*
CC(C)COc1ccc(-c2nn(-c3ccccc3)cc2CO)cc1	28	16	20	41	13	.	.	.
Cc1nc(Nc2cccc(F)c2)c2oc3ccccc3c2n1	7	5	44*	55*	-10	29	.	60*
CCOc1ccc(N2CC(=O)N/C2=N\c2nc(C)cc(C)n2)cc1	0	-10	4	7	-53	.	.	.
CN(CCOc1ccccc1)C(=O)C1CCN(C(=O)c2ccc(F)cc2)CC1	3	3	19	6	11	.	.	.
Cc1ccccc1C(=O)Nc1ccc2nc3n(c(=O)c2c1)CCCC3	9	7	1	0	4	.	.	.
COc1ccc(NC(=O)C2CCCN(S(=O)(=O)c3c(C)[nH]c(=O)[nH]c3=O)C2)cc1OC (stereo unspecified)	1	9	0	5	-5	.	.	.
Cc1cc(Nc2ccccc2)n(-c2cccc(Cl)c2)n1	-17	20	38	33	-16	.	.	.
COc1cc(C=O)ccc1OCc1ccncc1	11	13	15	0	-10	.	.	.
CCCCCCCCCCn1c2c(c(=N)c3c1CCC3)CCC2	43	39	65*	83*	7	30	.	76*
CCC(C)(C)c1ccc(OCCCC[n+]2ccc(C)cc2)c(C(C)(C)CC)c1	-32	-38	42*	60*	.	17	.	39*
Cc1cccc(C)c1NC(=O)CNC(=O)C(C)NC(C)c1ccccc1Br (stereo unspecified)	-5	5	2	-8	15	.	.	.
CC(C)=NOc1cc(NC(=O)CCl)cc([N+](=O)[O-])c1	16	31	52*	66*	-10	28	.	47*
